Some test systems named below: 786-0 renal; MALME-3M melanoma; MDA-MB-231 breast; SF-268 CNS; SF-295 CNS; UACC-257 melanoma; UACC-62 melanoma; SK-MEL-2 melanoma; EKVX NSCLC; SN12C renal; UO-31 renal; TK-10 renal; CAKI-1 renal; A498 renal; OVCAR-8 ovarian; OVCAR-5 ovarian; IGROV1 ovarian; OVCAR-3 ovarian; HS 578T breast; NCI/ADR-RES ovarian.
Holding throughout (assay): NCI-60 one-dose screen, 48 h (100 = growth as untreated, 0 = no growth, -100 = all killed)
Settings in all cases: 10 µM

This is part of a sample that, as a whole, favours compounds with a hit. Of some 83,000 tested, about 20% had one in any assay.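 Single-dose data. Exposure time 48 hours. Values below 10 considered active.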 Values without a mark were called inactive. The source made the active and inactive calls.

Take `O=C(CN1CCN(c2ncnc3c2cnn3-c2ccccc2)CC1)Nc1ccc(Cl)cc1`: the growth was 40.4% with 786-0 renal; -56.2% (active) in the assay on MALME-3M melanoma; 63.3% in the assay on MDA-MB-231 breast; 44.3% in the assay on SF-268 CNS; 80.3% in the assay on SF-295 CNS; 49.9% in the assay with UACC-257 melanoma. The growth with UACC-62 melanoma is 45.3%; in the assay on SK-MEL-2 melanoma, 34.2%; in the assay on EKVX NSCLC, 45%; in the assay on SN12C renal it was 46.6%; in the assay with UO-31 renal, -60.5% (active); in the assay with TK-10 renal, 97.3%. The growth is -39.7% (active) with CAKI-1 renal; 78.7% with A498 renal; 56.6% in the assay on OVCAR-8 ovarian; 85.6% in the assay with OVCAR-5 ovarian; 48% with IGROV1 ovarian; 51.8% with OVCAR-3 ovarian. For the same molecule, the growth is 64.6% with HS 578T breast and 48% with NCI/ADR-RES ovarian.
`O=[N+]([O-])c1cccc(-c2nnc3c(/C=C/c4ccccc4O)nc4ccccc4n23)c1`: the growth with 786-0 renal was 77.7%; in the assay on MALME-3M melanoma, 86.5%; in the assay with MDA-MB-231 breast, 72.2%; in the assay on SF-268 CNS, 77.7%; with SF-295 CNS, 62.5%; with UACC-257 melanoma, 59.5%. Also, the growth with UACC-62 melanoma was 16%; in the assay on SK-MEL-2 melanoma it was 84.1%; with EKVX NSCLC, 54.2%; with SN12C renal, 63.4%; in the assay on UO-31 renal it was 41.8%; with TK-10 renal, 112%. Moreover, the growth with CAKI-1 renal was 40.6%; with A498 renal, 89.4%; in the assay with OVCAR-8 ovarian, 58.1%; in the assay with OVCAR-5 ovarian, 81.4%; with IGROV1 ovarian, 68.8%; in the assay on OVCAR-3 ovarian, 69.1%. Further, the growth in the assay with HS 578T breast is 30.7%; in the assay on NCI/ADR-RES ovarian it was 57.5%.
For the molecule `Cc1ccc(S(=O)(=O)N2CCN(S(=O)(=O)c3oc(-c4ccccc4)nc3C#N)CC2)cc1`, the growth in the assay with 786-0 renal was 86.6%; with MALME-3M melanoma it was 92.7%; in the assay on MDA-MB-231 breast, 100%; in the assay on SF-268 CNS, 79.1%; in the assay on SF-295 CNS it was 132%; with UACC-257 melanoma, 73.3%. Moreover, the growth in the assay on UACC-62 melanoma was 45.3%; in the assay with SK-MEL-2 melanoma, 75%; with EKVX NSCLC, 81.7%; with SN12C renal it was 76.8%; with UO-31 renal, 61.7%; in the assay with TK-10 renal it was 77%. In addition, the growth in the assay on CAKI-1 renal is 69.8%; with A498 renal, 88.4%; in the assay with OVCAR-8 ovarian, 84.7%; in the assay on OVCAR-5 ovarian, 91.1%; with IGROV1 ovarian it was 80.5%; in the assay on OVCAR-3 ovarian it was 92.5%. Further, the values for the growth in the assay on HS 578T breast and with NCI/ADR-RES ovarian were 95.2% and 83%, respectively.
With `Cc1ccc(COc2ccc(NC(=O)Nc3ccc(Cl)c(C(F)(F)F)c3)cc2)cc1`, the growth was 89.4% in the assay with 786-0 renal; 75.5% in the assay on MALME-3M melanoma; 90.2% in the assay with MDA-MB-231 breast; 86.2% in the assay with SF-268 CNS; 67.7% in the assay on SF-295 CNS; 76.1% with UACC-257 melanoma. In addition, the growth is 60.5% in the assay with UACC-62 melanoma; 85.3% with SK-MEL-2 melanoma; 63.1% in the assay with EKVX NSCLC; 81.1% in the assay with SN12C renal; 63.5% with UO-31 renal; 77.9% in the assay with TK-10 renal. Moreover, the growth is 61.7% in the assay with CAKI-1 renal; 82.6% with A498 renal; 80.4% in the assay with OVCAR-8 ovarian; 85% in the assay on OVCAR-5 ovarian; 79.2% in the assay on IGROV1 ovarian; 68.7% with OVCAR-3 ovarian. Further, the growth in the assay with HS 578T breast was 86.7%; with NCI/ADR-RES ovarian it was 84.7%.
Turning to `CCOc1ccc(/C=N/NC(=O)Cn2nc(Cc3ccc(OC)cc3)c3onc(C)c3c2=O)cc1`, the growth with 786-0 renal is -40.3% (active); in the assay on MALME-3M melanoma, -14.5% (active); in the assay with MDA-MB-231 breast, 20.7%; with SF-268 CNS it was 19%; in the assay on SF-295 CNS it was 20.4%; in the assay on UACC-257 melanoma, 62.1%. Further, the growth with UACC-62 melanoma is 29.2%; in the assay with SK-MEL-2 melanoma, 55.9%; with EKVX NSCLC it was 33.8%; with SN12C renal, -6.22% (active); with UO-31 renal, 2.46% (active); with TK-10 renal, 50.2%. The growth with CAKI-1 renal was 5.68% (active); in the assay with A498 renal, 48.2%; with OVCAR-8 ovarian, 16.9%; with OVCAR-5 ovarian, 44.9%; in the assay on IGROV1 ovarian it was 25.7%; in the assay on OVCAR-3 ovarian, 13.7%. Moreover, the figures for the growth in the assay with HS 578T breast and with NCI/ADR-RES ovarian were 1.74% (active) and 13.2%, respectively.
Regarding `COc1cc(-c2nc3ccc(C)cc3[nH]2)ccc1OCc1nnc(-c2ccccc2Br)o1`, the growth in the assay on 786-0 renal was 31.4%; with MALME-3M melanoma, 66.8%; with MDA-MB-231 breast, 69.7%; in the assay on SF-268 CNS it was 79.3%; in the assay with SF-295 CNS it was -0.44% (active); with UACC-257 melanoma it was 78.3%. Also, the growth in the assay on UACC-62 melanoma is 92%; in the assay on SK-MEL-2 melanoma it was 85.2%; with EKVX NSCLC, 64.6%; in the assay on SN12C renal, 76.1%; in the assay on UO-31 renal, 61.8%; in the assay with TK-10 renal, 116%. The growth in the assay with CAKI-1 renal is 66%; in the assay with A498 renal, 108%; in the assay on OVCAR-8 ovarian, 63.3%; in the assay with OVCAR-5 ovarian, 77.5%; in the assay on IGROV1 ovarian, 90.3%; with OVCAR-3 ovarian, 75.7%. For the same molecule, the figures for the growth in the assay with HS 578T breast and with NCI/ADR-RES ovarian were 62.2% and 75%, respectively.
With `COc1cc(C2CC(c3ccc(Oc4ccc(Cl)cc4)cc3)=NN2c2nc(-c3ccc(Cl)cc3)c(C#N)c(N3CCOCC3)n2)cc(OC)c1OC` (stereo not given), the growth in the assay with 786-0 renal is 98.8%; in the assay on MALME-3M melanoma it was 106%; in the assay on MDA-MB-231 breast, 100%; in the assay on SF-268 CNS, 104%; in the assay with SF-295 CNS, 107%; in the assay on UACC-257 melanoma it was 101%. For the same molecule, the growth is 91.2% with UACC-62 melanoma; 106% with SK-MEL-2 melanoma; 94.5% with EKVX NSCLC; 91.4% with SN12C renal; 79.2% in the assay with UO-31 renal; 96.1% in the assay on TK-10 renal. In addition, the growth with CAKI-1 renal was 79%; in the assay on A498 renal it was 114%; in the assay on OVCAR-8 ovarian it was 104%; with OVCAR-5 ovarian it was 101%; in the assay with IGROV1 ovarian it was 106%; with OVCAR-3 ovarian it was 117%. For the same molecule, the growth in the assay on HS 578T breast was 104%; in the assay with NCI/ADR-RES ovarian, 98.9%.
On to `O=C(CN1CCN(c2ncnc3c2cnn3-c2ccccc2)CC1)Nc1ccc(Br)cc1`, for which the growth in the assay with 786-0 renal was -61.7% (active); with MALME-3M melanoma, -54.4% (active); in the assay with MDA-MB-231 breast, 66.7%; in the assay on SF-268 CNS, 58.8%; in the assay on SF-295 CNS, 83%; with UACC-257 melanoma, 58.7%. For the same molecule, the growth in the assay on UACC-62 melanoma was 45.1%; in the assay on SK-MEL-2 melanoma, 29.9%; in the assay on EKVX NSCLC, 46.9%; in the assay with SN12C renal it was 39.1%; with UO-31 renal, -77% (active); with TK-10 renal, 121%. In addition, the growth in the assay on CAKI-1 renal was -57% (active); in the assay with A498 renal, 90.9%; in the assay with OVCAR-8 ovarian, 64.7%; in the assay on OVCAR-5 ovarian it was 78.2%; in the assay with IGROV1 ovarian it was 58.1%; in the assay with OVCAR-3 ovarian, 60.6%. The results for the growth in the assay on HS 578T breast and with NCI/ADR-RES ovarian were 70.7% and 56.1%, respectively.

Values taken from PubChem BioAssay (NCI).
